IDE inh: human IDE inhibitors in live cells, primary screen, fluorescence polarization, HEK cells, FAbetaB substrate; Insulin-degrading enzyme (Homo sapiens), P14735; FAbetaB cleavage; inhibition, % at 5.59 µM; hit rate 0.41% among 320,000; AID 434962, 2010;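 active = percent inhibition above the average of all tested compounds plus 3 SD, set per screening campaign, cut at about 16% in these data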;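 also: IDE supplied by intact live HEK cells; FP after avidin binding of uncleaved biotin substrate so inhibition keeps polarization high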
IDE cell activ: human IDE activators in live cells, primary screen, fluorescence polarization, HEK cells, FAbeta-B substrate; Insulin-degrading enzyme (Homo sapiens), P14735; FAbeta-B cleavage; 0% vehicle, 100% cell-free pure enzyme wells; hit rate 0.073% among 340,000; activation, % at 5.96 µM;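 active = activation above the mean of all tested compounds plus 3 SD, set per screening campaign, cut at about 17% in these data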
TLR4-MyD88 BLA: inhibitors of TLR4-MyD88 association in cells, primary screen, cell-based, HeLa CL3-4, BLA complementation, FRET ratio. HeLa CL3-4 TLR4/MyD88 BLA complementation. Toll-like receptor 4 (Homo sapiens) + Myeloid differentiation primary response protein …. hit rate 0.18% among 200,000. inhibition, % at 8.4 µM. AID 861, 2007; in the data active = inhibition above about 25%
NOD2-RIPK2 inh: NOD2-RIPK2 binding disruptors in cells, primary screen, fluorescence, CHO cells, BLA complementation | Receptor-interacting serine/threonine-protein kinase 2 (Homo sapiens), O43353 | CCF4 ratio | inhibition, % at 4.98 µM | hit rate 0.38% among 360,000; in the data active = inhibition above about 21%
Target sequence (O43353 whole entry, looked up): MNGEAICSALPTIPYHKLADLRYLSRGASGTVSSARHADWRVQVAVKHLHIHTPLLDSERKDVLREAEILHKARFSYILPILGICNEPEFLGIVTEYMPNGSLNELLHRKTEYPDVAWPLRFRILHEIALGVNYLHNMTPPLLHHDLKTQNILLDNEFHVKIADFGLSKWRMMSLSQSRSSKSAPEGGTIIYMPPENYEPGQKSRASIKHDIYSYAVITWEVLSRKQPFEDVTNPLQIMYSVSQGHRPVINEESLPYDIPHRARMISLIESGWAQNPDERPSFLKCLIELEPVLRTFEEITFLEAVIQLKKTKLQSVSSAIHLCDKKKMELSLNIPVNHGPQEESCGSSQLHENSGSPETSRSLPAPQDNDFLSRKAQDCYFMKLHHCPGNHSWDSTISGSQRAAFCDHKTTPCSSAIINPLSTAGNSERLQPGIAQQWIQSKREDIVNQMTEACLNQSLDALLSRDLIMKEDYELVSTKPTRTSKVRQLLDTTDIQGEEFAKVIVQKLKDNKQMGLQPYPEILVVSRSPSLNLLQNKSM
TLR9-MyD88 inh: inhibitors of TLR9-MyD88 association in cells, primary screen, cell-based, CHO, BLA complementation, fluorescence; inhibition, % at 4.98 µM; CCF4 FRET ratio; AID 504734, 2011; Toll-like receptor 9 (Homo sapiens) + Myeloid differentiation primary response protein …; hit rate 0.21% among 340,000;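 active = inhibition above the mean over all tested compounds plus 3 SD, cut at about 21% in these data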
Large screens that a line does not name were inactive. The list is not random: actives were taken first. Their share in the collection is about 0.87%.

Cc1ccc(Nc2cc(C)nn2-c2nc(C)cc(C)n2)cc1	none
C=C(C)COc1ccc(-c2[nH]ncc2Oc2ccc(OC)cc2)c(O)c1	IDE cell activ 21 (no result: TLR4-MyD88 BLA)
C#CCOCCOCCOCCNc1nc(N2CCN(C(=O)CCCCCCCCCCNC(=O)Cn3cc(C[C@@H](C)O)nn3)CC2)nc(N2CCN(C(=O)CCCCCCCCCCNC(=O)[C@@H]([C@H](C)CC)n3cc(CCCCCN)nn3)CC2)n1	IDE cell activ 26 (no result: TLR4-MyD88 BLA)
COc1ccc(CCNC(=O)COC(=O)C2CC2C)cc1OC (configuration not stated)	IDE cell activ 22 (no result: TLR4-MyD88 BLA)
COc1cccc2cc(C(=O)CS(=O)(=O)c3ccc(Cl)cc3)c(=O)oc12	none (no result: TLR4-MyD88 BLA)
CCCC[C@@H]1CNCCN1CCc1cc(C(F)(F)F)cc(C(F)(F)F)c1	none (no result: TLR4-MyD88 BLA)
CC(=O)Oc1ccc2c(c1)O/C(=C\c1ccncc1)C2=O	NOD2-RIPK2 inh 31 (no result: TLR4-MyD88 BLA)
C#CCOCCOCCOCCNc1nc(N2CCN(C(=O)CCCCCCCCCCNC(=O)Cn3cc(CCCCCN)nn3)CC2)nc(N2CCN(C(=O)CCCCCCCCCCNC(=O)[C@@H]([C@H](C)O)n3cc(C)nn3)CC2)n1	IDE cell activ 25 (no result: TLR4-MyD88 BLA)
C[C@H](CO)N1C[C@H](C)[C@H](CN(C)C(=O)Nc2ccc3c(c2)OCCO3)OCc2cnnn2CCCC1=O	none (no result: IDE inh, IDE cell activ, TLR4-MyD88 BLA)
Cc1nc(Cc2nnc(SC(C)C(=O)N3c4ccccc4NC(=O)C3(C)C)o2)cs1 (configuration not stated)	IDE cell activ 20 (no result: TLR4-MyD88 BLA)
CCOC(=O)c1cccc(P(C)(C)=O)c1	IDE cell activ 19
COC(=O)/C(C#N)=C/c1c[nH]c2ccccc12	none
O=C(C1CCCN(S(=O)(=O)c2ccccc2[N+](=O)[O-])C1)N1CCN(c2ccccc2)CC1 (configuration not stated)	IDE inh 18
COc1cc([N+](=O)[O-])c2ncsc2c1	none
C=CCNC(=O)N1CCCC(N2CCN(c3ccccc3OC)CC2)C1 (configuration not stated)	none (no result: TLR4-MyD88 BLA)
CC(C)CN1CCC(=O)N([C@H](CO)c2ccccc2)CC1	IDE cell activ 37 (no result: TLR4-MyD88 BLA, NOD2-RIPK2 inh)
O=C(Nc1ccccc1)N1CCCN(c2ccc(C(F)(F)F)cn2)CC1	none (no result: TLR4-MyD88 BLA)
O=C(NCC1CC1)c1onc(CSc2ccc(F)c(F)c2)c1C(=O)NCC1CC1	IDE cell activ 65 (no result: TLR4-MyD88 BLA)
COc1ccc(Cl)cc1NC(=S)NNC(=O)C1(C)CC1(Cl)Cl (configuration not stated)	none
Cc1ccc2c(c1)c1c(n2CC(O)CNC2CCCC2)CCCC1 (configuration not stated)	IDE cell activ 18 (no result: TLR4-MyD88 BLA)
NC1=NC[C@@H](Cc2ccc(O)cc2)N1CCc1cc(C(F)(F)F)cc(C(F)(F)F)c1	none (no result: TLR4-MyD88 BLA)
C/C=C(\C)C(=O)OC1[C@H](OC(C)=O)C2(CO)C(CC1(C)C)C1=CCC3C4(C)CCC(O[C@@H]5O[C@H](C(=O)O)[C@@H](O[C@@H]6O[C@H](CO)[C@@H](O)[C@H](O)[C@H]6O)[C@H](O)[C@H]5O[C@H]5O[C@H](CO)[C@@H](O)[C@H](O)[C@H]5O)[C@](C)(CO)C4CCC3(C)[C@]1(C)C[C@H]2O (some centres not stated)	NOD2-RIPK2 inh 30, TLR9-MyD88 inh 58 (no result: IDE inh, TLR4-MyD88 BLA)
CCN(CC)Cc1c(C)[nH]c2ccc(NC(C)=O)cc2c1=O	none (no result: IDE inh, IDE cell activ, TLR4-MyD88 BLA)
C=CCn1c(SC(C)C(=O)c2c(N)n(C)c(=O)n(C)c2=O)nnc1-c1ccoc1C (configuration not stated)	none (no result: TLR4-MyD88 BLA)
[O-][n+]1nc2ccccc2c2ccccc21	none (no result: IDE inh, TLR4-MyD88 BLA)
C/C(CC(=O)Nc1ccc(N(C)C)cc1)=N\NC(=O)c1ccncc1	IDE cell activ 18
COc1cc(NC(=O)c2ccccc2-c2ccccc2)cc(OC)c1OC	none (no result: IDE cell activ, NOD2-RIPK2 inh, TLR9-MyD88 inh)
COc1ccc(CCn2c(=O)c3cccnc3n(Cc3cccc([N+](=O)[O-])c3)c2=O)cc1OC	none
CC(=O)c1cccc(NC(=O)C(C)OC(=O)C2=NNC(=O)CC2)c1 (configuration not stated)	none (no result: TLR4-MyD88 BLA)
CCn1c2ccc(C)cc2c2n[nH]c(=S)nc21	none (no result: TLR4-MyD88 BLA)
C=C1C(=O)C=C2CN(C(=O)c3ccccc3)[C@@](Cc3ccc(F)cc3)(C(=O)OC)[C@@H]12	NOD2-RIPK2 inh 48
CC(=O)Nc1ccc(NC(=O)COC(=O)c2n[nH]c3ccccc23)cc1	IDE cell activ 19
COc1ccc(C(=O)N/N=C/c2cc3ccccc3[nH]c2=O)cc1	IDE cell activ 30
CCCCNC(=O)c1ccc2c(OCC)n(CCCC)nc2c1	none
Cc1cccc(C)c1NC(=O)CNC(=O)c1ccc(COc2ccccc2)o1	none (no result: TLR4-MyD88 BLA)
Cc1ccc(Nc2cc(C)nn2-c2nc(C)cc(=O)[nH]2)cc1	NOD2-RIPK2 inh 53, TLR9-MyD88 inh 41
C#CCOCCOCCOCCNc1nc(N2CCN(C(=O)CCCCCCCCCCNC(=O)Cn3cc(C[C@@H](C)O)nn3)CC2)nc(N2CCN(C(=O)CCCCCCCCCCNC(=O)[C@@H]([C@H](C)O)n3cc(C)nn3)CC2)n1	none (no result: TLR4-MyD88 BLA)
Cc1ccc(N/C=C(\C#N)S(=O)(=O)c2ccccc2)cc1	IDE cell activ 18
CCOC1=C2CN(S(=O)(=O)c3ccc(C)cc3)CC[C@@H]2N(S(=O)(=O)c2ccc(C)cc2)[C@H](c2ccccc2)C1	none (no result: IDE inh, IDE cell activ, TLR4-MyD88 BLA, TLR9-MyD88 inh)
